Measured values taken from PubChem BioAssay (NCI).
Compounds without any hit were thinned out: in the full panel of roughly 83,000, 20% have a hit.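 Single-concentration screen, 48 h exposure, 96-well plates. Endpoint: percent growth. Below 10 = active.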 Calls of active or inactive are those of the source.

Key:
Test in all cases: NCI-60 one-dose screen, 48 h (100 = growth as untreated, 0 = no growth, -100 = all killed)
Settings in all cases: 10 µM unless noted
HCT-15 colon = system: HCT-15 colon
HT29 colon = system: HT29 colon
SNB-75 CNS = system: SNB-75 CNS
SNB-19 CNS = system: SNB-19 CNS
U251 CNS = system: U251 CNS
PC-3 prostate = system: PC-3 prostate
SK-MEL-5 melanoma = system: SK-MEL-5 melanoma
UACC-62 melanoma = system: UACC-62 melanoma
LOX IMVI melanoma = system: LOX IMVI melanoma
SK-MEL-28 melanoma = system: SK-MEL-28 melanoma

Compound	growth (HCT-15 colon)	growth (HT29 colon)	growth (SNB-75 CNS)	growth (SNB-19 CNS)	growth (U251 CNS)	growth (PC-3 prostate)	growth (SK-MEL-5 melanoma)	growth (UACC-62 melanoma)	growth (LOX IMVI melanoma)	growth (SK-MEL-28 melanoma)
COc1ccc(Nc2ncccc2NC(=O)c2cn(Cc3cccc(Oc4ccccc4)c3)nn2)cc1	78.3% (inactive)	101% (inactive)	83.8% (inactive)	95.3% (inactive)	89.8% (inactive)	69.8% (inactive)	76.2% (inactive)	67% (inactive)	86.6% (inactive)	102% (inactive)
CN1CCN(c2ccc(OC(F)(F)F)c(Nc3ncc4c(n3)-c3c(c(C(N)=O)nn3CCO)CC4)c2)CC1	10.7% (inactive)	10.3% (inactive)	7.72% (active)	23.4% (inactive)	25.4% (inactive)	36.8% (inactive)	23.4% (inactive)	35.9% (inactive)	25.6% (inactive)	88.7% (inactive)
CC(=O)c1cnc2ccc(-c3cc(Cl)c(O)c(Cl)c3)nc2c1NC1CCC(CN(C)C)CC1 (stereo not given)	0.375% [2.5 µM] (active)	0.58% [2.5 µM] (active)	-96.9% [2.5 µM] (active)	5.41% [2.5 µM] (active)	-26.6% [2.5 µM] (active)	-12% [2.5 µM] (active)	-86.5% [2.5 µM] (active)	-70.9% [2.5 µM] (active)	-61.2% [2.5 µM] (active)	-39.8% [2.5 µM] (active)
CCNC(=O)C#Cc1ccc2c(C(=Nc3ccc(CN(C)C)cc3)c3ccccc3)c(O)[nH]c2c1	27.7% (inactive)	-40% (active)	3.23% (active)	29.5% (inactive)	22.4% (inactive)	44.4% (inactive)	17% (inactive)	-32.5% (active)	-75.7% (active)	-11.6% (active)
C/C(=C(/c1ccc(Cl)cc1)c1ccc(OCCN2CCCC2)cc1)c1ccccc1	8.01% (active)	4.46% (active)	86.1% (inactive)	80.7% (inactive)	63.9% (inactive)	64.5% (inactive)	14.9% (inactive)	48.9% (inactive)	30.6% (inactive)	62% (inactive)
COC(=O)CNC(=O)[C@@H](OC)[C@@H]1Cc2cc3cc(OC4CC(OC5CC(O)C(O)C(C)O5)C(O)C(C)O4)c(C)c(O)c3c(O)c2C(=O)[C@H]1OC1CC(OC2CC(OC3CC(C)(O)C(O)C(C)O3)C(O)C(C)O2)C(O)C(C)O1 (stereo not given in full)	31.5% (inactive)	3.78% (active)	-51.7% (active)	9.4% (active)	9.93% (active)	12.9% (inactive)	-44.6% (active)	-65.2% (active)	-15.5% (active)	-17.2% (active)
COc1ccc(-c2nocc2-c2cc(OC)c(OC)c(OC)c2)cc1	9.74% (active)	0.361% (active)	32.8% (inactive)	34.9% (inactive)	19.1% (inactive)	29% (inactive)	7.25% (active)	13% (inactive)	43.5% (inactive)	49.8% (inactive)
Cc1cc(O)cc(-c2c(-c3ccnc(-c4cccnc4)c3)cnn2C)c1	74% (inactive)	60.7% (inactive)	16.4% (inactive)	96.4% (inactive)	69.3% (inactive)	47.8% (inactive)	56.5% (inactive)	62.1% (inactive)	61.5% (inactive)	60.8% (inactive)
Cn1cnc(-c2cc3nccc(Oc4ccc(NC(=S)NC(=O)Cc5ccccc5)cc4F)c3s2)c1	85.3% (inactive)	62.6% (inactive)	78.6% (inactive)	96.6% (inactive)	79.7% (inactive)	81.3% (inactive)	76.7% (inactive)	93.8% (inactive)	94.5% (inactive)	98.3% (inactive)
O=C(NO)c1ccc(Cn2c(=O)n(-c3ccccc3F)c(=O)c3ccccc32)cc1	20.6% (inactive)	9.88% (active)	-3.9% (active)	6.93% (active)	-85.3% (active)	-33.6% (active)	-19.2% (active)	-46.2% (active)	-86.4% (active)	-21.5% (active)
Nc1ccc(S(=O)(=O)O)c2cc(S(=O)(=O)O)cc(O)c12	101% (inactive)	108% (inactive)	113% (inactive)	105% (inactive)	108% (inactive)	97.8% (inactive)	103% (inactive)	112% (inactive)	90.2% (inactive)	97.1% (inactive)
COc1ccc(-c2nc(N)ncc2Oc2ccccc2OC)c(O)c1	17.2% (inactive)	10.3% (inactive)	10.8% (inactive)	41.5% (inactive)	30.6% (inactive)	31% (inactive)	25% (inactive)	51% (inactive)	34% (inactive)	63.1% (inactive)
C=CC[n+]1c(/C=C2\Sc3ccccc3N2C)sc(-c2ccccc2)c1-c1ccccc1	26.2% (inactive)	6.28% (active)	12% (inactive)	26.8% (inactive)	15.1% (inactive)	17.9% (inactive)	-97.8% (active)	13.8% (inactive)	10.9% (inactive)	33.5% (inactive)
COc1ccc(Cl)c(Nc2nc3ccccc3nc2NS(=O)(=O)c2cccc(NC(=O)C(C)(C)N)c2)c1	44.9% (inactive)	27.7% (inactive)	-20.2% (active)	63.9% (inactive)	35% (inactive)	22.3% (inactive)	57.1% (inactive)	36.5% (inactive)	25.8% (inactive)	53.1% (inactive)
CSC1=C(N)C(=O)c2[nH]cc(CO)c2C1=N	-89.2% (active)	-9.17% (active)	-80.2% (active)	-92.2% (active)	-95.1% (active)	-39.9% (active)	-98.8% (active)	-83.2% (active)	-84.9% (active)	-78% (active)
Cc1cn(-c2cc(NC(=O)c3ccc(C)c(Nc4nccc(-c5cccnc5)n4)c3)cc(C(F)(F)F)c2)cn1	22.8% (inactive)	17.4% (inactive)	55.7% (inactive)	69.9% (inactive)	37.5% (inactive)	26% (inactive)	-22.5% (active)	9.88% (active)	44.1% (inactive)	-27.1% (active)
CC(=Nc1ccccc1)C1=C(O)C(Cc2ccc(O)cc2)NC1=O (stereo not given)	12.1% (inactive)	1.34% (active)	15.2% (inactive)	34% (inactive)	12.8% (inactive)	15.7% (inactive)	-44% (active)	28.6% (inactive)	19.2% (inactive)	40% (inactive)
CC(C)(C)OC(=O)N1CCC(O)[C@@H](O[Si](c2ccccc2)(c2ccccc2)C(C)(C)C)[C@H]1/C=C/c1ccccc1 (stereo not given in full)	41.1% (inactive)	37.9% (inactive)	46.8% (inactive)	58.5% (inactive)	44.4% (inactive)	14% (inactive)	30.2% (inactive)	57.1% (inactive)	61.4% (inactive)	65.1% (inactive)
COc1cc(Nc2c(C#N)cnc3cc(OCCCN4CCN(C)CC4)c(OC)cc23)c(Cl)cc1Cl	57.5% (inactive)	10.3% (inactive)	87.6% (inactive)	70.4% (inactive)	65% (inactive)	84.7% (inactive)	62.5% (inactive)	9.83% (active)	33.1% (inactive)	19.3% (inactive)
COc1cc(NC2CCC(=O)N2c2ccc(Cl)cc2Cl)cc(OC)c1OC (stereo not given)	108% (inactive)	107% (inactive)	86.5% (inactive)	101% (inactive)	97.7% (inactive)	95.9% (inactive)	103% (inactive)	104% (inactive)	96.6% (inactive)	104% (inactive)
CCN1CCN(Cc2ccc(NC(=O)Nc3nc(-c4cc(OC)c(OC)c(OC)c4)cs3)cc2C(F)(F)F)CC1	-12.6% (active)	0.541% (active)	24.2% (inactive)	33.7% (inactive)	15.3% (inactive)	6.09% (active)	-95.3% (active)	-68.4% (active)	-82.7% (active)	-51.3% (active)
CC(C)[C@@H]1CC[C@@H]2[C@@H]1[C@H](OC(=O)/C=C/c1ccccc1)[C@]1(C(C)C)C[C@@H](OC(=O)CO)[C@@]2(C)O1	78% (inactive)	75% (inactive)	38.1% (inactive)	99% (inactive)	74.3% (inactive)	30% (inactive)	81.2% (inactive)	84.3% (inactive)	81% (inactive)	104% (inactive)
CC(C)(C)C(=O)OCOP(=O)(OCOC(=O)C(C)(C)C)C1CCCN(OC(=O)c2ccccc2)C1=O (stereo not given)	28.6% (inactive)	5.75% (active)	73.1% (inactive)	14% (inactive)	6.63% (active)	49.7% (inactive)	-28% (active)	4.95% (active)	40.1% (inactive)	-11.1% (active)
